We go through 21 compounds from PubChem BioAssay (NCI).

Structures are written as SMILES. Values joined by “and” are separate entries in the source; they are usually repeats but may differ in a detail not shown here. Identical values can stand only once. The panel holds about 83,000 compounds, 20% with a hit somewhere; the sample as a whole holds those more often.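 Percent growth is the endpoint: 0 to 100 indicates growth inhibition (40 means 60% inhibition), 0 means no net growth, and negative values indicate cell death.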 Some structures have more than one record in an assay (separate samples or runs), and their calls can disagree. Active and inactive are the calls of the source. Rule for the calls: active = growth percent below 10; inactive = the rest.

Test systems include T-47D breast; BT-549 breast; MDA-MB-435 melanoma; SW-620 colon; MCF7 breast; HCT-116 colon; HCC-2998 colon; KM12 colon.
Test in all cases: NCI-60 one-dose screen, 48 h (100 = growth as untreated, 0 = no growth, -100 = all killed)
Holding throughout (conditions): 10 µM unless noted

For `CCC(O)c1ccccc1` (configuration not stated), the growth in the assay with T-47D breast was 106% (inactive) and 102% (inactive); with BT-549 breast, 133% (inactive); in the assay on MDA-MB-435 melanoma, 89.8% (inactive) and 107% (inactive); in the assay with SW-620 colon it was 109% (inactive) and 104% (inactive); in the assay with MCF7 breast, 103% (inactive) and 95.6% (inactive); in the assay on HCT-116 colon, 86.7% (inactive) and 108% (inactive). The growth in the assay on HCC-2998 colon is -87.7% (active); in the assay with KM12 colon it was 116% (inactive) and 108% (inactive).
In the case of `COc1ccccc1/C=N\N=C(N/N=C/c1ccccc1OC)N/N=C/c1ccccc1OC`, the growth in the assay with T-47D breast was 61.9% (inactive) and 27% (inactive); in the assay on BT-549 breast, 80.8% (inactive) and 39.1% (inactive); with MDA-MB-435 melanoma it was 61.9% (inactive) and 30.2% (inactive); with SW-620 colon, 60.8% (inactive) and 20.1% (inactive); with MCF7 breast, 23.8% (inactive) and 6.76% (active); in the assay on HCT-116 colon, 39.5% (inactive) and 14% (inactive). In addition, the growth with HCC-2998 colon was 33.7% (inactive) and 26.8% (inactive); in the assay on KM12 colon, 43.1% (inactive) and 15.6% (inactive).
On to `CC(/C=N/N1C(=O)c2ccccc2C1=O)c1ccccc1` (configuration not stated), for which the growth in the assay with T-47D breast is 98.7% (inactive); in the assay with BT-549 breast, 113% (inactive); in the assay on MDA-MB-435 melanoma, 91.6% (inactive); with SW-620 colon, 106% (inactive); with MCF7 breast, 97.5% (inactive); in the assay on HCT-116 colon, 108% (inactive). Further, the growth in the assay on KM12 colon was 113% (inactive).
Regarding `CC1=C(/C=C/C(C)=C/C=C/C(C)=C/C(=O)Nc2ccc(O)cc2)C(C)(C)CCC1`, the growth is 5.78% (active) in the assay with T-47D breast; 21.9% (inactive) in the assay with BT-549 breast; 31.7% (inactive) in the assay on MDA-MB-435 melanoma; 67.2% (inactive) in the assay with SW-620 colon; 8.82% (active) in the assay on MCF7 breast; 55.3% (inactive) in the assay on HCT-116 colon. In addition, the growth in the assay with KM12 colon was 34.2% (inactive).
`CNc1cc(-c2cccc(OC(F)(F)F)c2)nc2ccc(N3CCCC3)cc12`: the growth with T-47D breast is -40.3% (active) and -55% (active) and -40.4% (active); with BT-549 breast it was -81.3% (active) and 74.1% (inactive) and 76.4% (inactive); with MDA-MB-435 melanoma it was 35.8% (inactive) and -86.4% (active) and -70.6% (active); in the assay on SW-620 colon, 5.95% (active) and -18.2% (active) and 0.371% (active); in the assay with MCF7 breast it was 3.84% (active) and -19.7% (active) and 0.755% (active); in the assay with HCT-116 colon, -76% (active) and -90.3% (active) and -76.6% (active). Further, the growth in the assay with HCC-2998 colon was 25.9% (inactive) and -53.7% (active) and -32.7% (active); with KM12 colon it was 12.5% (inactive) and -3.68% (active) and 1.48% (active).
As for `CC(=O)Nc1cccc2c1CCCC2`, the growth is 92.7% (inactive) in the assay on T-47D breast; 97% (inactive) with BT-549 breast; 103% (inactive) and 110% (inactive) in the assay on MDA-MB-435 melanoma; 108% (inactive) and 107% (inactive) in the assay with SW-620 colon; 92.1% (inactive) and 91.2% (inactive) in the assay on MCF7 breast; 97.5% (inactive) and 102% (inactive) in the assay on HCT-116 colon. The growth in the assay with KM12 colon is 102% (inactive) and 103% (inactive).
Take `O=[N+]([O-])c1ccc(/C=N\NC(=S)Nc2ccc(F)cc2)cc1`: the growth was 94.5% (inactive) and 88.4% (inactive) with T-47D breast; 97.9% (inactive) in the assay on BT-549 breast; 109% (inactive) and 101% (inactive) in the assay on MDA-MB-435 melanoma; 106% (inactive) and 94.1% (inactive) in the assay with SW-620 colon; 89% (inactive) and 97.8% (inactive) in the assay with MCF7 breast; 71.7% (inactive) and 53% (inactive) with HCT-116 colon. Besides, the growth in the assay with KM12 colon was 98.6% (inactive) and 81.3% (inactive).
On to `CNC(=O)c1cccc(-c2ccc3c(N4CCOC[C@@H]4C)nc(N4CCOC[C@@H]4C)nc3n2)c1`, for which the growth with T-47D breast is -24.4% (active) and -34.1% (active); with BT-549 breast, -7.8% (active) and -13.9% (active); in the assay with MDA-MB-435 melanoma, 2.05% (active) and -13.4% (active); in the assay with SW-620 colon it was 11.4% (inactive) and 5.84% (active); in the assay on MCF7 breast it was 5.66% (active) and 4.27% (active); in the assay on HCT-116 colon, 27.7% (inactive) and 15.4% (inactive). In addition, the growth in the assay with KM12 colon was 11.7% (inactive) and 13.2% (inactive).
With `c1ccc(NCc2ccc3c(c2)OCO3)cc1`, the growth in the assay with T-47D breast is 94.3% (inactive) and 110% (inactive); in the assay on BT-549 breast it was 99.4% (inactive) and 85.2% (inactive); in the assay on MDA-MB-435 melanoma, 111% (inactive) and 98.2% (inactive); in the assay on SW-620 colon, 102% (inactive) and 101% (inactive); with MCF7 breast, 99.7% (inactive) and 102% (inactive); in the assay on HCT-116 colon it was 103% (inactive) and 98.3% (inactive). Also, the growth with KM12 colon was 103% (inactive) and 102% (inactive).
Regarding `COC(=O)[C@H]1CCCN1C(=O)C1CCCN1C(=O)[C@@H](Cc1ccccc1)NC(=S)Nc1cc(C(F)(F)F)cc(C(F)(F)F)c1` (some centres not stated), the growth in the assay on T-47D breast is 105% (inactive) and 69.1% (inactive); in the assay with BT-549 breast, 112% (inactive) and 96.8% (inactive); in the assay on MDA-MB-435 melanoma, 100% (inactive) and 89.7% (inactive); with SW-620 colon, 104% (inactive) and 89% (inactive); in the assay with MCF7 breast, 99.2% (inactive) and 86.3% (inactive); in the assay on HCT-116 colon, 112% (inactive) and 65.5% (inactive). Also, the growth in the assay with HCC-2998 colon was 108% (inactive) and 112% (inactive); in the assay with KM12 colon, 111% (inactive) and 96.5% (inactive).
For `Cc1ncsc1CCO`, the growth is 93.5% (inactive) and 94.4% (inactive) in the assay with T-47D breast; 101% (inactive) and 100% (inactive) in the assay on BT-549 breast; 106% (inactive) and 104% (inactive) in the assay on MDA-MB-435 melanoma; 108% (inactive) and 101% (inactive) in the assay with SW-620 colon; 109% (inactive) and 96% (inactive) with MCF7 breast; 101% (inactive) and 109% (inactive) in the assay with HCC-2998 colon. Further, in the assay with KM12 colon, the growth is 110% (inactive) and 98.1% (inactive).
In the case of `O=C(N/N=C/c1cccc2ccccc12)C1CC1`, the growth was 98.9% (inactive) and 109% (inactive) with T-47D breast; 101% (inactive) in the assay with BT-549 breast; 117% (inactive) and 97.8% (inactive) in the assay on MDA-MB-435 melanoma; 110% (inactive) and 102% (inactive) with SW-620 colon; 80.3% (inactive) and 87.5% (inactive) in the assay on MCF7 breast; 106% (inactive) and 102% (inactive) with HCT-116 colon. Besides, the growth in the assay on KM12 colon was 108% (inactive) and 104% (inactive).
As to `CN(Cc1ccccc1)Cc1ccccc1`, the growth in the assay with T-47D breast is 92.8% (inactive); with BT-549 breast it was 106% (inactive); in the assay on MDA-MB-435 melanoma it was 105% (inactive); in the assay on SW-620 colon it was 112% (inactive); with MCF7 breast, 97.9% (inactive); with HCT-116 colon, 103% (inactive). In addition, the growth in the assay with KM12 colon was 98.5% (inactive).
With `Cc1nnc(NC/C=C/c2ccccc2)s1`, the growth in the assay with T-47D breast was 91.6% (inactive) and 101% (inactive); in the assay on BT-549 breast, 97.6% (inactive) and 113% (inactive); with MDA-MB-435 melanoma it was 110% (inactive) and 108% (inactive); with SW-620 colon it was 113% (inactive) and 105% (inactive); with MCF7 breast it was 98.8% (inactive) and 96.2% (inactive); in the assay on HCT-116 colon, 105% (inactive) and 100% (inactive). Besides, the growth with KM12 colon was 94.4% (inactive).
Turning to `S=C1SCN(Cc2ccccc2)CN1Cc1ccccc1`, the growth in the assay with T-47D breast is 41.4% (inactive); with BT-549 breast, 93.6% (inactive); in the assay on MDA-MB-435 melanoma it was 85.5% (inactive); in the assay on SW-620 colon, 32.9% (inactive); in the assay with MCF7 breast, 17.8% (inactive); in the assay on HCT-116 colon, 7.28% (active). Also, the growth in the assay on KM12 colon is 5.8% (active).
Take `COc1ccccc1NC(=O)OCC#CCOC(=O)Nc1ccccc1OC`: the growth in the assay with T-47D breast was 96.7% (inactive) and 89.2% (inactive); in the assay on BT-549 breast it was 91% (inactive); with MDA-MB-435 melanoma, 95.2% (inactive) and 75.5% (inactive); in the assay on SW-620 colon it was 102% (inactive) and 90.2% (inactive); in the assay with MCF7 breast, 107% (inactive) and 91.8% (inactive); in the assay on HCT-116 colon it was 99.9% (inactive) and 87.4% (inactive). In addition, the growth in the assay on KM12 colon is 108% (inactive) and 91.2% (inactive).
As for `CCNC(=O)Nc1ccc(-c2nc3c(c(N4CCOC[C@@H]4C)n2)CCN(C2COC2)C3)cc1`, the growth was -12.4% (active) and -25.3% (active) in the assay on T-47D breast; 28.9% (inactive) and -1.93% (active) in the assay on BT-549 breast; 32.9% (inactive) and 0.798% (active) in the assay with MDA-MB-435 melanoma; 62.2% (inactive) and 14% (inactive) in the assay with SW-620 colon; 15.6% (inactive) and 11.8% (inactive) in the assay with MCF7 breast; 58.9% (inactive) and 28.5% (inactive) with HCT-116 colon. Further, in the assay with KM12 colon, the growth is 47.5% (inactive) and 17.1% (inactive).
In the case of `O=C1c2ccccc2C(=O)N1/N=C/c1ccc2c(c1)OCO2`, the growth in the assay on T-47D breast is 99.9% (inactive); with BT-549 breast, 97.2% (inactive); in the assay with MDA-MB-435 melanoma, 114% (inactive); with SW-620 colon it was 107% (inactive); in the assay on MCF7 breast, 91.3% (inactive); in the assay with HCT-116 colon, 95% (inactive). In addition, the growth with KM12 colon was 113% (inactive).
Turning to `CCN(CC)CCNc1ccc(C)c2sc3ccccc3c(=O)c12` (tested in a mixture with another compound), the growth in the assay on T-47D breast was 41% (inactive) and 31.5% (inactive); in the assay with BT-549 breast, 46.4% (inactive) and 79.4% (inactive); in the assay with MDA-MB-435 melanoma, 23.9% (inactive) and 28.2% (inactive); with SW-620 colon, 24% (inactive) and 20.5% (inactive); in the assay with MCF7 breast, 12.2% (inactive) and 5.61% (active); in the assay with HCT-116 colon, 19.4% (inactive) and 19.9% (inactive). Also, the growth with KM12 colon is 32.9% (inactive) and 23.9% (inactive).
Regarding `COc1ccc(-c2ncnc3c2ncn3C/C=C/CCl)cc1`, the growth with T-47D breast is 67.9% (inactive) and 92.5% (inactive); in the assay on BT-549 breast it was 53.8% (inactive) and 87.2% (inactive); with MDA-MB-435 melanoma, 57.8% (inactive) and 81.6% (inactive); in the assay on SW-620 colon, 61.1% (inactive) and 74.7% (inactive); in the assay on MCF7 breast, 40.2% (inactive) and 55.6% (inactive); in the assay with HCT-116 colon, 46.6% (inactive) and 76.8% (inactive). Also, the growth in the assay with HCC-2998 colon is 91.2% (inactive) and 95.4% (inactive); in the assay with KM12 colon, 85.4% (inactive) and 102% (inactive).
Regarding `C=C1C(=O)O[C@H]2[C@H]1CC/C(COC(=O)NC1CCC(O)CC1)=C\CC[C@@]1(C)O[C@@H]21` (some centres not stated), the growth is 59.6% (inactive) and 47.6% (inactive) in the assay with T-47D breast; 83.3% (inactive) and 79.1% (inactive) in the assay on BT-549 breast; 58.4% (inactive) and 54.8% (inactive) with MDA-MB-435 melanoma; 27.4% (inactive) and 30.1% (inactive) in the assay on SW-620 colon; 75.2% (inactive) and 66.7% (inactive) in the assay with MCF7 breast; 41.5% (inactive) and 33% (inactive) in the assay with HCT-116 colon. Moreover, the growth in the assay on KM12 colon was 96.8% (inactive) and 97.9% (inactive).
